Abs 340nm = absorbance at 340 nm; fold change at 10 µM; compound absorbance at 340 nm, fold over control; 65,000 tested, under 10 active;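 active = at 10 µM dose, initial 340 nm absorbance at least 2 fold that of control wells; inactive = change under 2 fold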;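 also: initial absorbance extrapolated from kinetic A340 decline of NADH oxidation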
NADH coupling = inhibition of NAD/NADH coupling enzymes, library profiling. hit rate 0.02% among 65,000. coupled PK/LDH NADH assays, four targets. IC50, µM (titrated, usually from 10 µM), inactives show at the top dose inhibition;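 active = single-dose screening hits from any of four coupled enzyme assays that gave an IC50 when retested across doses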;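 also: the DPM-DC format reads NADH fluorescence rather than 340 nm absorbance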
PMK inhibit = S. pneumoniae PMK inhibition; hit rate 0.49% among 65,000; inhibition, % at 10 µM; AID 539; purified PMK, PK/LDH-coupled NADH absorbance 340 nm;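 active = top-ranked compounds by inhibition in the single 10 µM screen, taking a fixed number of the strongest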;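 also: 0% = full reaction with DMSO carrier and 100% = background rate without enzyme reaction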
DPM-DC inhibit = inhibitors of Streptococcus pneumoniae diphosphomevalonate decarboxylase | calls only at 10 µM | purified DPM-DC, PK/LDH coupled NADH fluorescence | hit rate 0.49% among 65,000;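 active = the 320 compounds with the highest percent inhibition in the single-dose primary screen, excluding strongly autofluorescent ones, cut at about 32% in these data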;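 also: kinetic rate of NADH fluorescence loss reporting ADP formed by the decarboxylase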
Fluor 339 460 = intrinsic fluorescence of library compounds, ex339/em460 – biochemical, MLSMR library, data from DPM-DC assay, artefact control, profiling panel. hit rate 5.5% among 65,000. AID 709. compound autofluorescence, ex339/em460 nm, NADH buffer; stronger effect = higher value; 1 = no-compound wells, NADH background. fluorescence fold increase at 10 µM;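 active = at 10 µM, mean starting fluorescence two-fold or more over control wells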;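 also: signal is the first read of a kinetic run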
MK inhibit = S. pneumoniae mevalonate kinase inhibition; purified MK, PK/LDH-coupled NADH absorbance 340 nm; inhibition, % at 10 µM; hit rate 0.48% among 65,000;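 active = ranked among the strongest by inhibition in the single 10 µM screen, a fixed top-ranked set picked for dose follow-up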
* marks the source's active call; other numbers are inactive results. Hits are enriched below; roughly 6.8% of the tested compounds scored in any of these assays.

Screening CCC(CC)C(=O)Nc1nnc(-c2cccs2)s1 returned Abs 340nm 1, NADH coupling 13%, PMK inhibit 17, DPM-DC inhibit inactive, Fluor 339 460 2.6* and MK inhibit 0.
Screening Cn1c(C(=O)NCCC2=CCCCC2)cc2c(=O)n3ccccc3nc21 returned Abs 340nm 1, NADH coupling 3%, PMK inhibit 9, Fluor 339 460 3.5* and MK inhibit 5.
`O=C(CCc1nc(-c2ccccc2F)no1)NCCN1CCc2ccccc2C1` gave Abs 340nm 1, NADH coupling 26%, PMK inhibit 14, DPM-DC inhibit active, Fluor 339 460 0.39 and MK inhibit 0.
For CN(C)S(=O)(=O)c1cccc(COC(=O)C2=COCCO2)c1 the results were Abs 340nm 0.98, NADH coupling 6%, PMK inhibit 12, DPM-DC inhibit inactive, Fluor 339 460 1.1 and MK inhibit 5.
Screening COC(=O)c1cc2c(s1)-c1ccccc1OC2 returned Abs 340nm 1.1, NADH coupling 9%, PMK inhibit 11, Fluor 339 460 2.1* and MK inhibit 6.
`COc1ccc(C2C(C#N)=C(SC)NC3=C2C(=O)CC(C)(C)C3)cc1` (stereo not given) gave Abs 340nm 1.1, NADH coupling 4%, PMK inhibit 3, DPM-DC inhibit inactive, Fluor 339 460 1.1 and MK inhibit 4.
`COc1ccccc1N1C(=O)C2C3C=CC(C3)C2C1=O` (stereo not given) gave Abs 340nm 0.99, NADH coupling 4%, PMK inhibit 11, DPM-DC inhibit inactive, Fluor 339 460 1.1 and MK inhibit 2.
OC1CCCN(Cc2ccc3c(c2)Cc2ccccc2-3)C1 (stereo not given) was read as Abs 340nm 1, NADH coupling 14%, PMK inhibit 33*, DPM-DC inhibit inactive, Fluor 339 460 1.1 and MK inhibit 9.
`CCc1nnc(NC(=O)C(C)Sc2ccccc2)s1` (stereo not given) gave Abs 340nm 0.99, NADH coupling 4%, PMK inhibit 4, DPM-DC inhibit inactive, Fluor 339 460 1 and MK inhibit 9.
CCC(C)c1ccc2oc(-c3ccc(NC(=O)c4ncn[nH]4)cc3)nc2c1 (stereo not given) was read as Abs 340nm 1.2, NADH coupling 6%, PMK inhibit 0, Fluor 339 460 3.6* and MK inhibit 11.
`CN1CC(=O)NC1=NC(=O)C12CC3CC(CC(C3)C1)C2` gave Abs 340nm 1, NADH coupling 17%, PMK inhibit 11, DPM-DC inhibit active, Fluor 339 460 0.6 and MK inhibit 0.
`O=C(O)C1CCN(c2nc(-c3ccccc3)nc3c2oc2ccccc23)CC1` gave Abs 340nm 1.1, NADH coupling 5%, PMK inhibit 6, DPM-DC inhibit inactive, Fluor 339 460 1.2 and MK inhibit 10.
Screening Nc1ccc2c3c(cccc13)CC2 returned Abs 340nm 1, NADH coupling 4%, PMK inhibit 2, Fluor 339 460 2.3* and MK inhibit 6.
For OCCN(Cc1ccccc1)Cc1cccc(C(F)(F)F)c1 the results were Abs 340nm 1.1, NADH coupling 13%, PMK inhibit 1, DPM-DC inhibit inactive, Fluor 339 460 1.1 and MK inhibit 37.
COC(=O)c1cc(OC)c(OC)cc1NC(=O)c1oc2ccccc2c1C was read as Abs 340nm 1.1, NADH coupling 16%, PMK inhibit 5, DPM-DC inhibit active, Fluor 339 460 2.5* and MK inhibit 9.
N#Cc1c(N)nc(SCC(=O)NCCc2ccccc2)c(C#N)c1-c1cccs1 was read as Abs 340nm 1.1, NADH coupling 4%, PMK inhibit 0, Fluor 339 460 2.3* and MK inhibit 7.
`Cc1ccc2cc(CCNC(=O)CC(C)(C)C)c(=O)[nH]c2c1C` gave Abs 340nm 1.1, NADH coupling 8%, PMK inhibit 5, Fluor 339 460 2* and MK inhibit 10.
Screening Cc1ccc2cc(-c3noc(C(C)(C)C)n3)c(=O)[nH]c2c1 returned Abs 340nm 1.1, NADH coupling 14%, PMK inhibit 9, DPM-DC inhibit inactive, Fluor 339 460 3.9* and MK inhibit 7.
For OC1CC(c2ccco2)NC2(CCCCC2)C1 (stereo not given) the results were Abs 340nm 0.99, NADH coupling 13%, PMK inhibit 5, DPM-DC inhibit inactive, Fluor 339 460 1.1 and MK inhibit 35.

Bioassay records (PubChem)
